Measured values as given in PubChem BioAssay (EPA / NIEHS).
Inconclusive results are not listed. Active and inactive are the calls of the source. Rule for the calls: active = hit-call score of the fitted dose curve at least 0.9, where 1 is the maximum; inconclusive = response in the unintended direction; inactive = score below 0.9.

biological target: human CYP2A6, CYP2A6 (gene 1548) (UniProt P11509); assay: NVS_ADME_hCYP2A6: NovaScreen (NVS) CYP450-related Enzyme Activity (ADME) Assay for human CYP2A6 (AID 2283099)
Sequence (P11509 whole entry, looked up): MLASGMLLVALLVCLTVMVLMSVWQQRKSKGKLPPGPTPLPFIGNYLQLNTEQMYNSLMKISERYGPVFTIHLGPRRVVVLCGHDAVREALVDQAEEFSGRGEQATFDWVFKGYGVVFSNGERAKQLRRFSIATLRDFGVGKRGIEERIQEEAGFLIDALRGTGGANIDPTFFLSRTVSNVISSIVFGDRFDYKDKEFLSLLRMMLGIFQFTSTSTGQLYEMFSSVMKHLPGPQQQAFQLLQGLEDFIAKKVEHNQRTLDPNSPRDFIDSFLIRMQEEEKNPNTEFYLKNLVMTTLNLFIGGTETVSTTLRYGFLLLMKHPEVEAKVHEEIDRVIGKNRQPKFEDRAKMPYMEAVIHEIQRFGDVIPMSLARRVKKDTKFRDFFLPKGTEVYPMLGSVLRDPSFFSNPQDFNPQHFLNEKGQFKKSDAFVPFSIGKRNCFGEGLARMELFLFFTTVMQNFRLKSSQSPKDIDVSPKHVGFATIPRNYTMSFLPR
Method: NVS_ADME_hCYP2A6 is a biochemical, single-readout assay that uses extracted gene-proteins from insect cells in a cell-free assay. Measurements were taken 0.5 hour after chemical dosing in a 96-well plate.NVS_ADME_hCYP2A6 is one of one assay component(s) measured or calculated from the NVS_ADME_hCYP2A6 assay. It is designed to make measurements of enzyme activity, a form of enzyme reporter, as detected with fluorescence intensity signals by Fluorescence technology.Data from the assay component NVS_ADME_hCYP2A6 was analyzed into 1 assay endpoint. This assay endpoint, NVS_ADME_hCYP2A6, was analyzed in the positive analysis fitting direction relative to Acetonitrile as the negative control and baseline of activity. Using a type of enzyme reporter, loss-of-signal activity can be used to understand changes in the enzymatic activity as they relate to the gene CYP2A6. Furthermore, this assay endpoint can be referred to as a primary readout, because this assay has produced multiple assay endpoints where this one serves a enzymatic activity function. To generalize the intended target to other relatable targets, this assay endpoint is annotated to the cyp intended target family, where the subfamily is xenobiotic metabolism.
Binding assays used specific radioligands (tritiated, iodinated) with non-radioactive competitive displacement ligands in agonist or antagonist protocols (as indicated) and various reference compounds and inhibitors to titrate specific binding to receptors and transporters. Most enzyme assays (CYPs, kinases, phosphatases, proteases, HDACs) used recombinant protein and specific substrates (fluorescence mostly, some colorimetric and radioactive) and inhibitors, followed by a biochemical separation of substrate and product. All assays for the biochemical HTS were initially run in duplicate at a single concentration (10 uM for CYP450 assays and 25 uM for all others). Assay-chemical combinations meeting a pre-defined threshold (e.g., 30% inhibition and other criteria defined below) were then run in singleton concentration-response format with maximum concentration of 20 uM for CYPs and 50 uM for all others. Each assay was run with positive and negative controls, and concurrent controls on every plate. The follow-up (secondary) screen tested active chemical-pairs in concentration series, as well as a few additional assays not tested in the primary screen, some selected negative inactives, and several cases re-run in the concentration series for confirmatory purposes.

SMILES	outcome	AC50
Nc1ccc(N=Nc2ccccc2)cc1	inactive	–
[Cl-].[Cl-].[Hg+2]	–	14.8 µM (active)
O=[N+]([O-])C(Br)(CO)CO	inactive	–
CCCCCCCCn1sccc1=O	–	4.74 µM (active)
Cc1cccc(N)c1N	inactive	–
Cc1cc(N=Nc2ccccc2C)ccc1N	inactive	–
O=C(N[C@H](c1ccccc1)[C@@H]1CN2CCC1CC2)c1c(Cl)ccc(C(F)(F)F)c1Cl	inactive	–
CC(C)(OOC(C)(C)c1ccccc1)c1ccccc1	inactive	–
CCOC(=O)[C@]1(c2ccccc2)Oc2ccccc2[C@@H]1N	inactive	–
Clc1ccccc1Cl	inactive	–
C[N+](C)(C)CC1CO1 (configuration not stated)	inactive	–
Nc1ccc([N+](=O)[O-])cc1	–	8.46 µM (active)
